# DRD3 agonist = agonists of human D3 dopamine receptor; P35462; D3R DiscoveRx beta-arrestin cells, luminescence, 90 min; max activation, %; 410,000 compounds, 0.58% hits; in the data active = max activation above about 30%; note: 0% is about no effect
# Target sequence (P35462 whole entry, looked up): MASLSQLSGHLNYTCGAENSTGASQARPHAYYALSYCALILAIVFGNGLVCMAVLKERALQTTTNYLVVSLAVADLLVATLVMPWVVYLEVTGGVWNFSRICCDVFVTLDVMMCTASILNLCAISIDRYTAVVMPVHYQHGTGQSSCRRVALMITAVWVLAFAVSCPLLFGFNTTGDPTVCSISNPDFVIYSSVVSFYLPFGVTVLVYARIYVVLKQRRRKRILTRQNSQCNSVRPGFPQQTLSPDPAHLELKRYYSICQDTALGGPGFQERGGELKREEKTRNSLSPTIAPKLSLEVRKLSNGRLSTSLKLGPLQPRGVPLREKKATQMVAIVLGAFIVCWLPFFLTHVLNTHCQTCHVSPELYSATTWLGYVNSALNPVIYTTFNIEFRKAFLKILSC
#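 Cells at 1500/well, incubated overnight, then treated with pinned compounds (dopamine as control) for 90 min at 37 degrees C. DiscoveRx reagent added for 30 - 60 minutes at room temperature; luminescence read.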
# D1 antagonist = antagonists of human D1 dopamine receptor; P21728; HEK293 TREx D1 cells, calcium flux, dopamine EC80; hits give low values; activity change, negative = inhibition, % at 10 µM; 360,000 compounds, 3.2% hits; in the data active = activity change below about -30%; note: % is set by controls: 0 for no effect and ±100 for the full control effect
#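 Inducible Hek293 Trex D1 cells (tetracycline, overnight, 30 C). Calcium dye 30–90 min RT. Antagonist mode: EC80 dopamine added after 180 s compound read.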
# DRD3 antagonist = blocks the human D3 dopamine receptor | D3R cells, DiscoveRx beta-arrestin luminescence, antagonist mode; hits give low values | max response, negative = inhibition, % | P35462 | 360,000 compounds, 2.5% hits; in the data active = max response below about -50%; note: % is set by controls: 0 for no effect and ±100 for the full control effect
#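 Cells plated overnight at 1500 cells/well, then exposed to library compounds with dopamine controls for 90 minutes at 37 degrees C. DiscoveRx reagent added for 30–60 minutes at room temperature; luminescence read, quantitative HTS format.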
# D1 PAM = potentiators of human D1 dopamine receptor. potentiation, % at 10 µM. P21728. HEK293 TREx D1 cells, calcium flux, dopamine EC20 potentiation. 360,000 compounds, 0.036% hits; in the data active = potentiation above about 30%; note: 0% is about no effect
# D1 agonist = activates the human D1 dopamine receptor; P21728; HEK293 T-REx D1 cells, calcium flux, agonist mode; activation, % at 2 µM; 360,000 compounds, 1% hits; in the data active = activation above about 30%; note: 0% is about no effect
#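 Inducible HEK293 T-REx D1 cells, force-coupled to calcium signalling, were plated at 4000 cells/well with tetracycline and held overnight at 30 C. After no-wash calcium dye loading, compound-evoked calcium rise over 180 s flagged agonists.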
# * = called active by the depositor; ? = inconclusive; . = not tested or not shown. The list is not random: actives were taken first. Their share in the collection is about 6%.
SMILES,DRD3 agonist,D1 antagonist,DRD3 antagonist,D1 PAM,D1 agonist
COc1ccc(COC(=O)CCS(=O)(=O)c2ccc(C)cc2)cc1,4.7,-44.2*,11.9,0.6,6.8
COc1ccc(-n2c(O)c(/C=N/Nc3nc(C)cc(C)n3)c3ccccc3c2=O)cc1OC,-7.6,16.1,?,2.5,-2.0
CCCOCc1ccc(O)c2ncccc12,-11.9,10.1,-71.3*,11.8,0.8
O=C(CCc1nc2ccccc2c(=O)[nH]1)Nc1ccc(F)cc1,-2.8,16.5,-53.7*,-2.8,1.4
COc1ccc(C2C=C(c3ccccc3)Nc3nc(NC(=O)/C=C/c4ccccc4)nn32)cc1 (configuration not stated),-1.1,9.7,.,-1.1,0.8
Cc1cc(C)c2c(CC(=O)N(Cc3ccc(N(C)C)cc3)Cc3ccco3)coc2c1,4.1,4.8,.,3.1,2.3
COc1ccc(NC(=O)C2(C)CCN2Cc2ccc(OC(F)(F)F)cc2)cc1OC (configuration not stated),4.8,.,0.0,.,.
O=[N+]([O-])c1ccc(C(O)CN2CCOCC2)cc1 (configuration not stated),5.0,-16.4,8.2,-8.2,2.1
O=C(Cc1csc(N2CCOCC2)n1)N/N=C/c1ccc(O)c(O)c1O,-13.0,-17.1,-57.4*,0.8,5.4
COc1ccc(CCNC(=O)c2ccc(OCC(=O)N3CCOCC3)c(OC)c2)cc1OC,-19.1,-41.9*,-10.8,0.9,3.5
O=C(CCSc1nnc2ccc3ccccc3n12)Nc1ccc(F)cc1,4.2,-9.3,18.4,-6.2,3.8
COCC(=O)N1CCN(c2cccc(C(F)(F)F)c2)CC1,-11.1,-2.8,-7.9,-3.6,0.5
COc1ccc(-c2nnc(-c3cccnc3)o2)cc1OC,6.1,7.5,-12.9,-7.3,3.3
CCCCn1nnnc1C(c1cc2ccccc2o1)N1CCN(c2cc(C)nc3ccccc23)CC1 (configuration not stated),-10.7,.,?,.,.
Cc1ccc(S(=O)(=O)n2nc(-c3ccco3)nc2NCc2ccc(N(C)C)cc2)cc1,-14.5,-7.7,.,-2.1,0.0
O=C(NCCc1ccccc1)C1Cc2c(-c3ccc(Cl)cc3)ccnc2O1 (configuration not stated),5.4,.,13.8,.,.
N#Cc1c(-c2ccccc2)ccn(Cc2ccccc2Cl)c1=O,-0.9,-11.3,-50.7*,-8.3,0.0
Oc1c(C(c2ccc(Cl)cc2)N2CCOCC2)sc2nc(-c3ccco3)nn12 (configuration not stated),-2.0,.,.,-3.5,3.0
CC[C@@H](C(=O)[C@@H](C)[C@@H](O)[C@H](C)CCc1ccc(C)c(O)c1C(=O)O)[C@H]1O[C@](CC)([C@H]2CC[C@](O)(CC)[C@H](C)O2)C[C@@H]1C,207.5*,-64.4*,275.1,4.5,207.2*
COc1ccc(OC)c(-n2nnnc2SCC(=O)Nc2ccccc2N2CCOCC2)c1,-1.5,-34.3*,-22.7,-2.2,-0.1
CSc1ccccc1C(=O)Nc1ccc(S(=O)(=O)NC2=NCCCCC2)cc1,-3.0,22.6,-12.8,-2.6,-0.4
CC(SCc1ccccc1)C(=O)Nc1ccc(F)cc1 (configuration not stated),-0.7,-17.8,-4.1,0.1,0.3
O=c1c2ccccc2cnn1Cc1n[nH]c(=S)n1-c1cc(Cl)cc(Cl)c1,-7.1,-9.5,-56.8*,-3.0,1.8
CCOC(=O)N1CCC(NS(=O)(=O)c2ccccc2)CC1,2.6,6.7,9.0,-3.2,6.9
O=C(CNc1ccc2c(c1)OCO2)N/N=C\c1cn(Cc2ccccc2)c2ccccc12,-3.9,-9.2,0.2,-4.8,1.7
SMILES,DRD3 agonist,D1 antagonist,DRD3 antagonist,D1 PAM,D1 agonist
Cc1cccc(OCCN2CCOCC2)c1C,54.2*,-12.3,-5.3,-1.6,4.3
CC(NC(=O)c1cccc(S(=O)(=O)N2CCN(C)CC2)c1)c1ccc(Cl)cc1Cl (configuration not stated),4.0,-45.3*,20.9,-4.7,15.8
CC(=O)N1CCN(C(=O)c2[nH]c(C(F)(F)F)nc2-c2ccccc2)CC1,9.0,.,12.3,.,.
COc1ccc(NS(=O)(=O)c2ccc3c(c2)CCCN3C(=O)C2CCC2)cc1OC,-12.3,-42.2*,.,-6.8,6.9
CCOC(=O)C(CC)Sc1ncnc2c1c(-c1ccccc1)cn2-c1ccc(OC)cc1 (configuration not stated),2.9,-6.9,.,1.0,3.8
C=CCc1ccccc1OCCn1ccnc1,5.6,-5.9,-51.8*,-1.4,0.0
Cc1ccc2c(c1Br)C(O)(CC(=O)c1ccc(F)cc1)C(=O)N2 (configuration not stated),3.7,7.4,.,1.5,5.8
